Source: PubChem
The list is not random: actives were taken first. Their share in the collection is about 6.5%.
HT1080-NT tox = kills 2HG-producing HT-1080-NT fibrosarcoma cells | HT-1080-NT fibrosarcoma viability, CellTiter-Glo ATP luminescence, 48 h | Potency, µM (highest dose often 46.1 µM), inactives show at the top dose activity, negative = less viability, actives largely listed as cytotoxic | 360,000 tested, 1.6% active | AID 686970;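 also: NT is the 2HG producing partner of a matched IDH1 knockdown line; potency is read from the fitted curve at half-maximal effect; 0% = DMSO-treated cells and -100% = media-only wells without cells; nearly all actives have a fitted effect of over 55% in size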
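Toxicity toward the 2HG-producing NT line was scored as %Activity, normalised to DMSO and no-cell wells, from CellTiter-Glo luminescence after 48 hours' treatment.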
TGFb inhibitor = TGF-b pathway inhibition | AID 588855 | HepG2 CAGA-GFP TGF-b/SMAD3 reporter, GFP fluorescence, 18 h; TGF-beta stimulated, 500 pg/mL final | Potency, µM (top dose mostly 46.1 µM), for the others: at the highest dose activity, negative = inhibition, usual class: inhibitors | 410,000 tested, 1.2% active; also: potency is read from the fitted curve at half-maximal effect; % is scaled to controls: 0 for no effect and ±100 for the full control effect; nearly all actives have a fitted effect of over 65% in size
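TGF-beta reporter screen: HEPG2 CAGA-GFP, 1% FBS, 500 pg/mL TGF-beta final, 18 h; per-cell GFP summed per well; curves fitted and categorized by class.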
HepG2 tox = kills HepG2 cells in TGF-b inhibitor counter-screen; 410,000 tested, 0.76% active; Potency, µM (doses to about 46.1 µM), inactives show at the highest dose activity change, negative = cytotoxicity, most hits filed as cytotoxic; AID 588856; HepG2 CAGA-GFP viability, ATP luminescence, 18 h; also: potency is read from the fitted curve at half-maximal effect
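HepG2 CAGA-GFP cells (1000/well, DMEM with 1% FBS) received compound, then TGF-beta at 500 pg/mL final, and were incubated 18 hours at 37 degrees C. Viability was read by CellTiter-Glo luminescence. Media-only wells were set as complete cell-killing and DMSO as no toxicity.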
Giardia killer = kills Giardia lamblia; Giardia lamblia trophozoite viability; activity change, % at 7.66 µM, hits read low; 340,000 tested, 0.15% active; AID 540267; in the data active = activity change below about -80%; inconclusive = between about -30% and that limit;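 also: parasites exposed to compound for two days anaerobically before the ATP read; % is scaled to controls: 0 for no effect and ±100 for the full control effect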
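Giardia trophozoites, 100 cells per well, were exposed to compounds for 48 hrs at 37 deg C under anaerobic conditions; viability was then read as ATP content by bioluminescence after 15-30 min at room temperature.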
IL-1B inflam inh = inflammasome signaling inhibition, IL-1 beta readout; THP-1 LPS/ATP IL-1B secretion, AlphaLISA, 16 h; stronger effect = lower value; activity change, % at 57.5 µM; 360,000 tested, 4.7% active; in the data active = activity change below about -50%; inconclusive = mostly about -30% to -49%; also: % is scaled to controls: 0 for no effect and ±100 for the full control effect
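THP-1 cells pretreated 1 hr with compounds (up to 57.5 uM final), then stimulated with LPS (250 ng/mL final) plus ATP (1.25 mM final); secreted IL-1B measured by AlphaLISA after 16 hr, decreased signal indicating inhibition.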
HT1080 IDH1KD tx = kills HT-1080 cells with IDH1 knockdown. HT-1080 IDH1 knockdown viability, ATP luminescence, 48 h. Potency, µM (titrated, usually from 46.1 µM), without a hit: top-dose activity, negative = toxicity, hits mostly cytotoxic. 360,000 tested, 2% active. AID 686971;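 also: potency is read from the fitted curve at half-maximal effect; 0% = DMSO wells and -100% = cell-free medium wells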
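After a 2 h attachment period, IDH1KD HT-1080 cells took pin-transferred compound for 48 h at 37 °C; ATP-based luminescence after 10 min room-temperature reagent incubation reported viability.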
* hit, by the source's call; ? = inconclusive; . = no result shown; [ ] = another dose, or the depositor's remark. Unless noted, calls follow the shape of the dose curve; as a rule, active = well fitted curve in the direction sought with a large enough effect; inconclusive = small, poorly fitted or top-dose-only effect, or another doubt; inactive = no such curve, though single readings can be large; an effect the other way counts as inactive or inconclusive.

SMILES | HT1080-NT tox | TGFb inhibitor | HepG2 tox | Giardia killer | IL-1B inflam inh | HT1080 IDH1KD tx
CN(CCO)C1=NS(=O)(=O)c2cc([N+](=O)[O-])ccc21 | 1% | -4% | -25% | -8 | 16 | -17%
C[C@H](CO)N1C[C@H](C)[C@@H](CN(C)Cc2ccc(Cl)c(Cl)c2)Oc2c(NC(=O)C3CC3)cccc2C1=O | -30% | ? | -40% | 4 | -84* | -4%
CC(C)(C)c1ccc2c(c1)OC(C(=O)N/N=C/c1ccc([N+](=O)[O-])o1)CO2 (stereo not drawn) | -25% | -10% | -34% | -98* | -8 | ?
CCOC(=O)COc1cccc2c(=O)n(CC(=O)N3CCC(C)CC3)ccc12 | 7% | 3% | -15% | 6 | -19 | -2%
CCc1ccccc1NC(=O)Cn1c(=O)n(CCc2ccccc2)c(=O)c2ccccc21 | . | -4% | 1% | . | . | .
Cc1ccc2cc(C#N)c(NCCNC(=S)NCCCN(C)C)nc2c1C | 21µM* | -23% | -11% | -10 | ? | ?
COc1ccccc1NC(=O)C(=O)N/N=C/c1ccc([N+](=O)[O-])s1 | 14% | 0% | -7% | -90* | -11 | 0%
COc1ccc(-c2cc(C(F)(F)F)nc(S(=O)(=O)CCCC(=O)Nc3cc(C)on3)n2)cc1OC | 16µM* | ? | -109% | 2 | -110* | 21µM*
O=C(NCC1CCCCC1)c1cc2ccccc2cc1O | ? | ? | -15% | 0 | -88* | ?
CC(=O)c1ccc(NC(=O)C2CCCC2)cc1 | 1% | -17% | -29% | 0 | -13 | -1%
CCCCN(CCC(=O)O)c1ccc(/C=C/c2ccnc3ccccc23)cc1 | . | ? | 5.6µM* | . | . | .
CCc1nc2ccc(C(=O)Nc3ccc(NC(C)=O)cc3)cn2c1N(C)C(=O)Cc1ccccc1 | -7% | 13% | 26% | . | -9 | 5%
O=C(Cn1nc(C(F)(F)F)c2c1CCCC2)N1CCOCC1 | 21% | 15% | 7% | 13 | 32 | 6%
COc1ccc(C2C(C#N)=C(N)Oc3c2ccc2cccnc32)cc1OC (stereo not drawn) | ? | -19% | -20% | 12 | -10 | 0.65µM*
Cc1ccc(NCN2C(=O)C(=O)c3ccccc32)nc1 | -10% | 6.3µM* | -35% | 6 | 16 | -25%
COc1ccc(-c2cn[nH]c2-c2ccc(OCc3ccccc3)cc2O)cc1OC | ? | ? | -54% | 4 | -101* | 13µM*
COc1ccc(/C=C2\SC(=O)N(CCC(=O)Nc3ccccc3)C2=O)cc1OC | ? | 8% | -10% | -6 | 11 | ?
CCN(C(=O)c1cc2c(s1)-c1c(C)cccc1OC2)c1cc(C)ccc1C | . | 11µM* | -28% | . | . | .
Cc1cccc(OCCN2C(=O)C(=O)c3cc(C)ccc32)c1 | 2.9µM* | ? | -4% | -5 | ? | ?
CN(C(=O)c1ccccc1Cl)C1CCCCC1 | 17% | 17% | 0% | -7 | 4 | -2%
CC(C)(C)n1nc2c(c1NC(=O)COc1ccccc1F)CS(=O)(=O)C2 | 3% | 3% | -4% | -6 | -16 | 5%
O=C(CSc1nc2ccccc2nc1Cc1ccc(Cl)cc1)N1CCN(c2ccccc2)CC1 | . | -8% | -24% | . | . | .
CCN1C/C(=C/c2ccc(OC)c(O)c2)C(=O)/C(=C/c2ccc(OC)c(O)c2)C1 | ? | ? | -2% | -20 | -72* | ?
O=C(N/N=C/c1cccc2ccccc12)c1cccnc1 | 17% | ? | 0% | 10 | 0 | 20%
COC(=O)COc1cccc2c(=O)n(CC(=O)N3CCC(C)CC3)ccc12 | 17% | -23% | 4% | -12 | -61* | 3%
SMILES | HT1080-NT tox | TGFb inhibitor | HepG2 tox | Giardia killer | IL-1B inflam inh | HT1080 IDH1KD tx
O=C(Nc1ccc(Cl)cc1)c1cc(S(=O)(=O)NC2CCCCCC2)ccc1F | . | 8.9µM* | -88% | . | . | .
Nc1c(C(=O)NCCN2CCOCC2)c2nc3ccccc3nc2n1-c1ccccc1 | -2% | -29% | -23% | 0 | -52* | -1%
CCn1c(=N)n(CC(=O)C(C)(C)C)c2ccccc21 | 7.1µM* | ? | -28% | 5 | -6 | 7.9µM*
CCOc1ccc2c(c1)c(N=O)c(O)n2C | -1% | 3% | -17% | 2 | -64* | 0%
CC1CCN(Cc2c(C(=O)N/N=C/c3cc(Br)ccc3O)nnn2-c2nonc2N)CC1 | 3.7µM* | ? | -48% | -19 | 110 | 2.3µM*
CCOc1cc(C)c(C(C)C)cc1S(=O)(=O)n1ccc(C)n1 | -4% | -2% | -1% | -9 | 18 | 3%
COc1cc(C2C3=C(CCCC3=O)Nc3c2c(C)nn3-c2cccc(C)c2)cc(OC)c1O (stereo not drawn) | 11% | -26% | -1% | -29 | -15 | 1%
COCCN(Cc1cc2cc(C)ccc2n2nnnc12)C(=S)Nc1ccccc1C | -2% | -4% | -12% | -22 | 0 | -2%
O=c1[nH]c(CN2CCN(C/C=C/c3ccccc3)CC2)nc2cc(Cl)ccc12 | ? | -20% | 5% | -2 | -72* | -27%
O=C(c1ccccc1-c1ncc[nH]1)N1CCc2c([nH]c3ccccc23)C1c1ccccn1 (stereo not drawn) | -9% | -24% | -22% | 11 | 7 | -4%
O=C(CCCCn1c(=O)c2ccccc2n(Cc2ccc(F)cc2)c1=O)NCc1ccco1 | 18µM* | -1% | 1% | 8 | -4 | -15%[9.24 µM]
Cc1cccc(CCNC(=O)c2nc(-c3ccc(Cl)cc3)n3c2CCCCC3)c1 | . | ? | 2% | . | . | .
Cc1ccccc1CS(=O)(=O)c1ccc(C(=O)N2CCC(C)CC2)cc1[N+](=O)[O-] | 14% | 2% | -1% | 16 | -18 | 6%
COc1cc2ccc3c(CCN(C)C)cc(OC)c(OC)c3c2cc1OC | -16% | 22% | -22% | -22 | ? | -5%
